Our source for the activation values is PubChem BioAssay (NCATS).

Where “and” joins values, the source holds several entries; their conditions need not be identical. Equal values may be shown once. Inconclusive results are not listed. Calls of active or inactive are those of the source. Calls come from the whole dose curve. Residues, ends and D or L forms follow the SMILES beside them.

The target of the assay is Bile acid receptor (Homo sapiens) (UniProt Q96RI1). As to the kind of experiment: qHTS assay for small molecule agonists of farnesoid X receptor signaling (AID 588527).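 Note: series mostly up to about 77 µM; 0% = vehicle basal and 100% = reference agonist.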 As to conditions: HEK293T FXR-UAS-bla, beta-lactamase ratio, 16 h; active compounds read high. An outline of the steps: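 Agonist-mode beta-lactamase reporter in GeneBLAzer FXR-UAS-bla HEK293T cells, titration up to 92 uM, 16 h exposure at 37 C, CCF4 fluorescence. Response scaled to DMSO (0%) and 100 uM chenodeoxycholic acid (100%), then Hill-fitted for EC50 and efficacy.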
Sequence of Bile acid receptor (Homo sapiens) (Q96RI1 whole entry, looked up): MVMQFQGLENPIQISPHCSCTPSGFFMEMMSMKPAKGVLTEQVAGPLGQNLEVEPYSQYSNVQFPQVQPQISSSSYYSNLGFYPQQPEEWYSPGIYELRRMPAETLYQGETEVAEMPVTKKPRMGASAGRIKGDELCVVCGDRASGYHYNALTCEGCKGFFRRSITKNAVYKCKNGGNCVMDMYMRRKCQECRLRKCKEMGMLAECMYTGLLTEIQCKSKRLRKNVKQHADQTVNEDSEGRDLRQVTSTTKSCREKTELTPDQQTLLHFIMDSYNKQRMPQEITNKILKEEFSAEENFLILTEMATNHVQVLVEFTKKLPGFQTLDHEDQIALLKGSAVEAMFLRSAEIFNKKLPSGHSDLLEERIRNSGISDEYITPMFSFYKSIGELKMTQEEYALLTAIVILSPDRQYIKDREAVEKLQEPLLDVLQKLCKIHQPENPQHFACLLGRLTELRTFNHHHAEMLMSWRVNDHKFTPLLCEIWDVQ
In the case of `COc1cc(C=O)ccc1O`, the activation is -1.98% (inactive) and -0.968% (inactive).

For `Nc1nc(Cl)nc2c1ncn2[C@H]1C[C@H](O)[C@@H](CO)O1`, the activation is -0.12% (inactive).

Turning to `NCCNCCNCCN`, the activation is -3.81% (inactive).

`Oc1cccc(O)c1`: the activation was -2.84% (inactive).

In the case of `CCCCOC(=O)c1ccc(O)cc1`, the activation was 2.27% (inactive).

With `Cn1c(=O)c2[nH]cnc2n(C)c1=O`, the activation was 0.492% (inactive).

Regarding `CCOC(=O)c1ccc(O)cc1`, the activation was 0.927% (inactive).

In the case of `Nc1ccc(S(=O)(=O)c2ccc(N)cc2)cc1`, the activation was 5.45% (inactive) and -0.614% (inactive).

For the molecule `Cc1cc(C)nc(NS(=O)(=O)c2ccc(N)cc2)n1`, the activation is 1.04% (inactive) and -0.0754% (inactive).

As to `CN=C(NC#N)NCCSCc1nc[nH]c1C`, the activation was 1.62% (inactive).

In the case of `c1ccc2sc(SSc3nc4ccccc4s3)nc2c1`, the activation was 4.39% (inactive).

On to `C[C@]1(O)CC[C@H]2[C@@H]3CCC4=CC(=O)CC[C@]4(C)[C@@]3(F)[C@@H](O)C[C@@]21C`, for which the activation is -0.176% (inactive).

In the case of `COc1ccc(C(=O)c2ccccc2)c(O)c1`, the activation is -3.45% (inactive) and -6.15% (inactive).

For the molecule `CCCCOC(=O)CC(CC(=O)OCCCC)(OC(C)=O)C(=O)OCCCC`, the activation is 1.49% (inactive).

Regarding `COC(=O)[C@H](Cc1ccccc1)NC(=O)[C@@H](N)CC(=O)O` (H-Asp-Phe-OMe), the activation was -0.395% (inactive) and 1.51% (inactive).

With `O=C(O)c1ccc(S(=O)(=O)N(Cl)Cl)cc1`, the activation is 0.222% (inactive).

Take `O=C(O)Cc1cccc2ccccc12`: the activation was -0.869% (inactive) and 1.54% (inactive).

`Oc1ccccc1`: the activation was 0.295% (inactive) and -0.629% (inactive) and -5.57% (inactive).

For the molecule `Cc1cc(NS(=O)(=O)c2ccc(N)cc2)no1`, the activation was -1.53% (inactive).

Consider `CC(=O)O[C@H]1C(=O)[C@@]2(C)[C@H]([C@H](OC(=O)c3ccccc3)[C@]3(O)C[C@H](OC(=O)[C@H](O)[C@@H](NC(=O)c4ccccc4)c4ccccc4)C(C)=C1C3(C)C)[C@]1(OC(C)=O)CO[C@@H]1C[C@@H]2O`, for which the activation is 3.09% (inactive).

For `CC(C)=CCC/C(C)=C/CO`, the activation is 0.54% (inactive).

As to `Cc1noc(NS(=O)(=O)c2ccc(N)cc2)c1C`, the activation was 1.48% (inactive).

For `O=c1c(-c2ccc(O)cc2)coc2cc(O)cc(O)c12`, the activation was -3.37% (inactive).

Consider `O=C(O)CCCCC(=O)O`, for which the activation is -1.88% (inactive).

Take `Nc1ccc(C(=O)O)cc1`: the activation was 2.28% (inactive).

For the molecule `Cc1c(C)c2c(c(C)c1O)CCC(C)(COc1ccc(CC3SC(=O)NC3=O)cc1)O2` (centres undefined), the activation is 9.23% (inactive).

Consider `CCCc1c(OCCCCc2nn[nH]n2)ccc(C(C)=O)c1O`, for which the activation was 7.75% (inactive).

For `Cc1cc(=O)[nH]c(=S)[nH]1`, the activation was 0.173% (inactive).

For `CCCCCCCC(=O)OCC(COC(=O)CCCCCCC)OC(=O)CCCCCCC`, the activation was -2.1% (inactive).

Turning to `CC(=O)O[C@]1(C(C)=O)CC[C@H]2[C@@H]3C[C@H](C)C4=CC(=O)CC[C@]4(C)[C@H]3CC[C@@]21C`, the activation was 0.881% (inactive).

In the case of `CN(C)c1ccc2nc3ccc(=[N+](C)C)cc-3sc2c1`, the activation was -2.46% (inactive).

Turning to `CC(C)(C)CC(C)(C)c1ccc(OCCOCC[N+](C)(C)Cc2ccccc2)cc1`, the activation was -1.62% (inactive).

With `CC12CCC(CC1)C(C)(C)O2`, the activation was -0.483% (inactive).

Turning to `O=c1[nH]c(=O)n([C@H]2C[C@H](O)[C@@H](CO)O2)cc1Br`, the activation is -3.6% (inactive).

As for `CC(O)C(=O)O` (centres undefined), the activation was -0.922% (inactive).

For `Cc1ncc(CO)c(CO)c1O`, the activation was -0.349% (inactive).

On to `NC(=O)c1ccccc1O`, for which the activation is -3.79% (inactive).

Regarding `CC(=O)Nc1ccccc1`, the activation was 3.71% (inactive).

As to `CC(O)CN(CCN(CC(C)O)CC(C)O)CC(C)O` (centres undefined), the activation was 0.352% (inactive).
